# High-throughput results: PubChem, National Center for Advancing Translational Sciences (NCATS)
# Rows were chosen to be rich in hits. Some 3.1% of all compounds tested hit in one or more screens of this group.
# Vif-APOBEC3G blk – blocks the Vif interaction with human APOBEC3G | Q9HC16 | HeLa A3G-eYFP + Vif (tagged APOBEC3G with the HIV-1 protein that degrades it), YFP fluorescence, overnight | Potency, µM (doses to about 46.1 µM), for the others: at the top dose activity, negative = active, actives largely listed as inhibitors | 410,000 tested, 0.076% active | AID 602310; further: potency means the concentration at half of the fitted maximal effect; on the % scale 0 is the no-effect control and ±100 the full control effect; nearly all actives have a fitted effect of over 60% in size
#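 Read-out is eYFP fluorescence (Ex 488/Em 500-530) from Vif-expressing HeLa A3G-eYFP cells; more signal means A3G escaped Vif-mediated degradation. Cells plated overnight, compound pinned in, incubated overnight at 37 deg C.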
# PLK1 PBD block – inhibitors of human PLK1 polo-box domain binding; P53350; Potency, µM, inactives show max response, negative = inhibition, usual class: inhibitors; 360,000 tested, 2.8% active; Plk1 PBD binding of FITC phosphopeptide, fluorescence polarization; further: potency means the concentration at half of the fitted maximal effect; series mostly up to about 57 µM; on the % scale 0 is the no-effect control and ±100 the full control effect; nearly all actives have a fitted effect of over 65% in size
# TSHR antag – antagonists of human thyroid stimulating hormone receptor; activity change, negative = inhibition, % at 11.5 µM; 330,000 tested, 0.2% active; TSHR-expressing cells, TSH-stimulated cAMP HTRF, 2 h; stronger effect = lower value;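 active means activity change below a set negative limit, meaning inhibition stronger than a set level, cut at about -70% in these data; inconclusive means activity change between two set negative limits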; further: on the % scale 0 is the no-effect control and ±100 the full control effect
#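 TSHR-expressing cells were treated with compounds, then stimulated with TSH at EC80 (4nM final) for 2 hours at 37 deg C. Cellular cAMP was measured by HTRF competition between lysate cAMP and cAMP-d2 for a cryptate-labelled anti-cAMP antibody.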
# Vif-APOBEC3F blk – Vif-A3F binding inhibition | HeLa A3F-eYFP + Vif (tagged APOBEC3F with the HIV-1 protein that degrades it), YFP fluorescence increase | Potency, µM (doses to about 46.1 µM), without a hit: at the top dose activity, negative = active | 390,000 tested, 0.2% active | AID 602313; further: potency means the concentration at half of the fitted maximal effect; % of control where 0% means no effect; nearly all actives have a fitted effect of over 65% in size
#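 HeLa cells stably expressing Vif plus C-terminally eYFP-tagged A3F were seeded, incubated overnight at 37 deg C, dosed with compound, incubated overnight again at 37 deg C. Yellow fluorescence (Ex 488/Em 500-530) reported blocked Vif-mediated A3F-eYFP degradation.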
# VDR inh – blocks the human vitamin D receptor | VDR-SRC2-3 peptide fluorescence polarization, 2 h | Potency, µM, for the others: max response, negative = inhibition, usual class: inhibitors | 400,000 tested, 0.93% active | AID 504847; further: potency means the concentration at half of the fitted maximal effect; on the % scale 0 is the no-effect control and ±100 the full control effect
# Target sequence (P11473 whole entry, looked up): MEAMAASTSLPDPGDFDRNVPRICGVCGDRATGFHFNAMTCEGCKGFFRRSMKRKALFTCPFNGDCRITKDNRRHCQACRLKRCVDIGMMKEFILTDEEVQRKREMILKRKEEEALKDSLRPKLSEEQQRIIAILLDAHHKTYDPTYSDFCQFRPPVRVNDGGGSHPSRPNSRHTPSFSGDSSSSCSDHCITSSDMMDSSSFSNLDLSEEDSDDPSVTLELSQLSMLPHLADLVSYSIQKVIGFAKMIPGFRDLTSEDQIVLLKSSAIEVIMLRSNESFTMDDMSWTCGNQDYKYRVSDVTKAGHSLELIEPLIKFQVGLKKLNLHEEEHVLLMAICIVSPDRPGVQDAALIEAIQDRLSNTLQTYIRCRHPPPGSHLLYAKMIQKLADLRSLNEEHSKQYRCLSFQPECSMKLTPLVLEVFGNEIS
#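 VDR–SRC2-3 interaction, FP format. Cmpds 23 nl via pintool, brief spin, 2 h ambient incubation.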
# Numbers without * were called inactive; ? = inconclusive; . = not tested or not shown; ! = a repeat was not active. Unless noted, the call rests on the fitted dose curve; in most records, active means well fitted curve in the direction sought with a large enough effect; inconclusive means small, poorly fitted or top-dose-only effect, or another doubt; inactive means no such curve, though single readings can be large; an effect the other way counts as inactive or inconclusive.
SMILES,Vif-APOBEC3G blk,PLK1 PBD block,TSHR antag,Vif-APOBEC3F blk,VDR inh
CCOc1ccccc1NC(=O)Cn1c(=O)n(-c2ccc(C)cc2)c(=O)c2c1cnn2C,-2.2%,.,.,-7.9%,-12.5%
Cn1ncc(C#N)c1NC(=O)C1CC(c2ccccc2Cl)=NO1 (configuration not stated),2.0%,29.9µM*,11.1,-7.1%,-22.1%
CC1=NOC(=O)/C1=C\c1ccc(-c2ccc(Br)cc2C(=O)O)o1,-6.2%,2.67µM*,-2.1,-7.2%,79.4µM*
Cn1nc(C(F)(F)F)cc1Oc1ncc(C(F)(F)F)cc1Cl,0.4%,-12.4%,0.4,15.4%,1.41µM*
CN(C)c1ccc(C=c2c3ccccc3n3c2cc(-c2ccccc2)[n+]3C)cc1,0.5%,-0.5%,.,?,-15.2%
Cc1nnc(NC(=O)C2COc3ccccc3O2)s1 (configuration not stated),0.9%,21.2µM*,-3.3,2.0%,-13.9%
COc1ccc(CCNC(=O)CSc2nnnn2-c2ccc(OC)c(OC)c2)cc1OC,-1.9%,13.4µM*,19.8,0.9%,11.4%
COc1ccc(C(=O)Nc2ccccc2C(=O)NC(C)C)cc1OC,-1.4%,26.7µM*,4.6,.,?
CCC1(c2ccccc2)NC(=O)NC1=O (configuration not stated),.,.,.,.,-5.4%
COCCn1c(=O)c(-c2ccc(Cl)cc2)nc2cnc(Oc3cccc(Cl)c3)nc21,.,.,.,.,-2.5%
Nc1nc(NCc2ccccc2Cl)c2[nH]cnc2n1,-9.4%,.,.,.,1.3%
CC(C)Oc1ccc2c(=O)c3cc(C(=O)O)ccc3oc2c1,.,.,.,.,-6.0%
O=S(=O)(NCCCc1ccccc1)c1ccccc1,-0.2%,-8.0%,-1.6,6.0%,-15.5%
COc1ccccc1CCNC(=O)C(=O)c1cn(CC(=O)N2CCOCC2)c2ccccc12,4.5%,23.8µM*,20.6,1.9%,?
CC1=NN(c2ccc(F)cc2)C(=O)C1C(c1cccc(O)c1)c1c(C)[nH]n(-c2ccc(F)cc2)c1=O (configuration not stated),-13.3%,5.32µM*,24.8,-8.2%,-12.8%
O=C(NCC1CCCCC1)c1nnc(C(=O)NCC2CCCCC2)c2c1[nH]c1ccccc12,.,.,.,.,7.6%
Cc1noc(C)c1COC(=O)CCN1c2ccccc2Sc2ccccc21,-0.5%,21.2µM*,12.1,-5.7%,?
COc1cc(/C=C2\SC(c3ccc(C)cc3)=NC2=O)cc(OC)c1OC,0.0%,20.1%,-4.7,3.4%,?
COC(=O)c1ccc(CN2CCCC(CCC(=O)NCc3ccc(C)o3)C2)cc1 (configuration not stated),-1.9%,23.8µM*,-7.2,-5.8%,-0.7%
O=C(NC(=S)Nc1nc(-c2ccc(Cl)cc2)cs1)c1cccs1,-1.4%,10.6µM*,-4.4,9.8%,?
CCCc1ccc(C(=O)O)cc1,.,.,.,.,-9.6%
CN(CC(=O)Nc1cccc(F)c1)C(=O)CSc1ccccc1,1.4%,15µM*,0.4,4.3%,-2.7%
CCOC(=O)c1cnc2ccc(C)cc2c1Sc1ccccc1C(=O)OC,-0.2%,26.7µM*,-3.1,9.0%,-13.5%
CCOn1c(=O)c(-c2ccc(Cl)cc2)[n+]([O-])c2ccccc21,1.3%,21.2µM*,16.0,2.8%,?
Cc1noc(C)c1COC(=O)CCOc1ccccc1,0.5%,-5.2%,5.5,-3.3%,10.2%
SMILES,Vif-APOBEC3G blk,PLK1 PBD block,TSHR antag,Vif-APOBEC3F blk,VDR inh
CC(=O)c1cccc(NC(=O)c2cc(=O)[nH]c3ccccc23)c1,-0.7%,18.9µM*,-3.3,1.0%,3.7%
CCCCCc1cc[n+](CC(=O)c2ccccc2)cc1,-1.3%,.,.,.,.
COc1ccccc1-c1noc(-c2cc(OC)c(OC)c(OC)c2)n1,0.0%,8.44µM*,-25.2,5.7%,?
c1ccc2c(N=NN3CCCCC3)ccnc2c1,-4.7%,.,.,.,.
O=C1CCC=C1C(O)c1ccc(Cl)cc1 (configuration not stated),.,.,.,.,3.4%
Cc1ccc(S(=O)(=O)c2ccc([N+](=O)[O-])o2)cc1,-16.9%,0.844µM*,.,?,44.7µM*
CNC[C@H](O)c1ccc(O)c(O)c1,0.3%,-3.8%,-16.9,-2.2%,31.6µM*!
CCOCC,.,.,.,.,1.4%
COc1ccc(C(=O)NNC(=S)NC(=O)c2ccc(OC)cc2)cc1,-2.0%,-1.8%,-5.6,2.8%,-5.3%
CC(C)c1ccc(NC(=S)Nc2ccc3cn[nH]c3c2)cc1,5.9%,-12.6%,-24.4,4.3%,-3.8%
O=c1[nH]c2ccc(Cl)cc2c(-c2ccccc2)c1N1CCN(CCO)CC1,2.2%,-11.3%,-27.1,3.1%,-16.3%
CCOC(=O)c1[nH]c2cc(OC)c(OC)cc2c1NC(=O)c1ccc2c(c1)OCO2,-10.8%,0.9%,-74.6*,0.8%,-1.0%
c1nc(NC2CCNCC2)c2cc(-c3ccc4c(c3)OCO4)ccc2n1,.,.,.,.,3.2%
CCc1ccccc1NC(=O)Nc1ccc2snnc2c1,0.8%,.,.,2.8%,-8.5%
O=C(CCCOc1ccccc1)N1CCCCC1,-2.3%,-3.5%,3.9,8.5%,-3.1%
O=C(CSc1ccc2ccccc2n1)NCc1ccc2c(c1)OCO2,1.4%,23.8µM*,4.0,-0.2%,-19.5%
COc1ccc(C2C=C(c3ccccc3)Nc3ncnn32)cc1 (configuration not stated),-0.3%,-20.8%,4.3,6.6%,1.7%
Cc1ccc(SC(CC(=O)c2ccc(F)cc2)C(=O)O)cc1 (configuration not stated),-11.4%,?,-35.3,5.0%,22.4µM*
O=C(O)CN1C(=O)/C(=C2\C(=O)N(Cc3ccccc3Cl)c3ccccc32)SC1=S,0.0%,26.7µM*,-11.9,-2.7%,-19.3%
C=C1CCN(C(C(=O)O)C(C)C)S(=O)(=O)c2ccccc21 (configuration not stated),-0.2%,.,.,.,-13.4%
O=C(COC(=O)c1ccc2ccccc2c1O)NCC(F)(F)F,-2.5%,26.7µM*,-4.4,3.4%,-26.3%
